# A549 tox-1 – kills or reduces viability of A549 cells in Nrf2 counter-screen; Potency, µM (titrated, usually from 46 µM), most hits filed as inhibitors; 390,000 tested, 0.16% active; A549 ARE-Fluc cells, CellTiter-Fluor viability, 18-24 h
#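 A549 ARE-Fluc cells in 5% FBS OPTI-MEM, 5000 cells/well, rested 2 h then exposed to compounds in concentration-response for 18-24 h at 37 °C. Viability by CellTiter-Fluor fluorescence (Ex 405/Em 525) after 30 min; luciferase luminescence (BugLite, 15 min, RT) read afterwards.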
# PINK1 modulator – modulators of PINK1 expression. PINK1 immunofluorescence, high-content cytometry, 24 h. Potency, µM (titrated, usually from 76.6 µM), most hits filed as activators. 410,000 tested, 0.2% active. AID 624263; active means well fitted activation curve with a large enough effect; inconclusive means small, poorly fitted or top-dose-only effect; cell line not stated here; further: nearly all actives have a fitted effect of over 65% in size
#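 PINK1 protein level read as immunofluorescence by microplate cytometer in a fixed, stained stable cell line after 24 h exposure to five compound concentrations, with CCCP as control.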
# Nrf2 block – Nrf2 pathway inhibition; A549 ARE-Fluc reporter, luciferase luminescence, 18-24 h; 360,000 tested, 2.1% active; Potency, µM (titrated, usually from 46 µM), most hits filed as inhibitors; further: nearly all actives have a fitted effect of over 60% in size
#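 Reporter: ARE-Fluc in A549. Exposure: 18-24 h, 37 °C, 5% CO2, 5% FBS OPTI-MEM. Readouts: fluorescent cytotoxicity (CellTiter-Fluor), then luminescent Nrf2 signal after BugLite.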
# Epigenetic derep – regulators of epigenetic silencing causing reporter derepression in mouse cells; Potency, µM (top dose mostly 53.9 µM), actives largely listed as activators; 280,000 tested, 0.2% active; murine LDR cells, GFP reporter derepression, 30 h; further: nearly all actives have a fitted effect of over 60% in size
#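 In this reporter-derepression format, murine cells bearing a silenced integrated CMV-GFP locus incubate with test compound (30 h, 37 C), then are washed and imaged; fluorescent objects of 20–120 um count as induced cells.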
# Nrf2 ARE act – activators of Nrf2 (ARE) signaling | AREc32 ARE-luciferase reporter (MCF7-derived line), luminescence, 24 h | Potency, µM (doses to about 46.1 µM), hits mostly activators | 410,000 tested, 0.31% active | AID 624171; further: nearly all actives have a fitted effect of over 65% in size
#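 ARE activation measured as luciferase luminescence (Steady-Glo, 30 min RT) in AREc32_Fluc cells after 24 hr compound exposure at 37 deg C, 5% CO2; cells seeded overnight at 1000/well in OPTI-MEM, 5% FBS.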
# FLuc enzyme inh – firefly luciferase inhibition, Nrf2 hit validation | shares compounds with Nrf2 block | purified firefly luciferase, luminescence inhibition | Potency, µM (top dose mostly 57.5 µM), usual class: inhibitors | 1,400 tested, 4% active | AID 720522; further: nearly all actives have a fitted effect of over 65% in size
# Target sequence (P08659 whole entry, looked up): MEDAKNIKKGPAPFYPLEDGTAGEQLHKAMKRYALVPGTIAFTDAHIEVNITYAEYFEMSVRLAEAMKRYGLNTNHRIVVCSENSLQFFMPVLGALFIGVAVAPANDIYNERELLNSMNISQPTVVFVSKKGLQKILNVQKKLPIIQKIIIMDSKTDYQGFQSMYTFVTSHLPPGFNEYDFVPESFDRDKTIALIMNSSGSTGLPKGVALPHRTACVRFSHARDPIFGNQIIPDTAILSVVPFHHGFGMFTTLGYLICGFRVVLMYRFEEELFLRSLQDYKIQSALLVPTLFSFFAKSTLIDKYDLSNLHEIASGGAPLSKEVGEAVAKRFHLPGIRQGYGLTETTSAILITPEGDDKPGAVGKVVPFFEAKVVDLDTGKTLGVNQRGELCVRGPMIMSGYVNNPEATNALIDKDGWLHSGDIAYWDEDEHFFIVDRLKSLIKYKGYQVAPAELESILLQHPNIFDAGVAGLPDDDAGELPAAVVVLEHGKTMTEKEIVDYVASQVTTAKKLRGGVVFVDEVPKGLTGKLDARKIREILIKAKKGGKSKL
# A549 tox-2 – A549 cytotoxicity, Nrf2 inhibitor counterscreen; shares compounds with Nrf2 block; A549 ARE-Fluc cells, cytotoxicity counterscreen; Potency, µM (top dose mostly 46.1 µM), usual class: inhibitors; 1,400 tested, 2% active;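 further: cells exposed to compounds for 18 to 24 hours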
# ARE-Fluc inh – confirmation of Nrf2 inhibitors in A549 ARE reporter cells; AID 720524; shares compounds with Nrf2 block; A549 ARE-firefly luciferase reporter, luminescence; Potency, µM (top dose mostly 46.1 µM), most hits filed as inhibitors; 1,400 tested, 74% active; further: nearly all actives have a fitted effect of over 65% in size
# Hits are given with their value; . = inactive; ? = inconclusive; / = no result given; [ ] = dose if it differs, or a comment. Shown are actives, neighbours in structure and some others; about 2.4% of the full set was active somewhere. Unless noted, the call rests on the fitted dose curve; in most records, active means well fitted curve in the direction sought with a large enough effect; inconclusive means small, poorly fitted or top-dose-only effect, or another doubt; inactive means no such curve, though single readings can be large; an effect the other way counts as inactive or inconclusive.
SMILES,A549 tox-1,PINK1 modulator,Nrf2 block,Epigenetic derep,Nrf2 ARE act,FLuc enzyme inh,A549 tox-2,ARE-Fluc inh
O=C(Cn1ncc2ccc(Cl)cc21)NCc1ccc(F)cc1,.,.,.,.,.,/,/,/
Cc1ccc(NC(=O)COc2cccnc2[N+](=O)[O-])cc1S(=O)(=O)N1CCCCC1,?,.,7.3µM,.,.[9.22 µM],.,.,?
COc1cccc(-c2nc3cc(SC)ccc3cc2CN(C(=O)c2sccc2C)C2CC2)c1,/,.,/,/,/,/,/,/
CCn1c(-c2ccc(S(=O)(=O)N3CCOCC3)cc2)csc1=Nc1ccc(C)c(Cl)c1,.,.,?,.,.,/,/,/
CCOc1ccc(S(=O)(=O)NCc2ccncc2)cc1NC(=O)c1ccccc1,.,.,0.461µM,/,.,.,.,3.66µM
Cc1c(C(=O)N2CCC(Cc3ccccc3)CC2)sc2ncnc(NCc3ccccn3)c12,/,.,/,/,/,/,/,/
O=C(Nc1ccc(N2CCN(C(=O)c3cccs3)CC2)cc1)c1cccc(F)c1,.,.,?,/,.,/,/,/
Cc1noc(C)c1CSCC(=O)Nc1nc(-c2ccc(F)c(F)c2)cs1,?,.,9.2µM,/,.,.,.,13µM
Cc1cc(C)cc(Nc2nc(-c3ccc(S(=O)(=O)N4CCCC4)cc3)cs2)c1,.,.,?,.,.,/,/,/
COCC1CCN(C(=O)c2cc(COc3ccc4ncccc4c3)on2)CC1,.,.,3.66µM,.,.,.,.,7.31µM
Cc1cc2c(s1)c1cnn(Cc3ccccc3)c(=O)c1n2C,.,/,?,/,/,/,/,/
CC(C)(C)NC(=O)CSc1nc2ccc(NC(=O)CSc3nnnn3Cc3ccccc3)cc2s1,.,.,8.2µM,.,.,.,.,7.3µM
CCOc1ccccc1N(C)C(=O)Cn1nc(Cc2cccnc2)c2ccccc2c1=O,.,.,.,.,.,/,/,/
CCN(c1ccccc1)S(=O)(=O)c1cc(C(=O)Nc2ccc(Br)cc2)ccc1F,?,.,5.8µM,.,.,.,.,12µM
CCCCN(C)C(=O)C1CCCN(c2ncnc3onc(C)c23)C1 (configuration not stated),.,.,9.2µM,.,.,.,.,2.9µM
Cc1ccc(C(=O)NCc2ccco2)cc1S(=O)(=O)N1CCCCC1,.,/,.,.,.,/,/,/
COc1cccc([C@@H]2Oc3ccc(OC)cc3C(=O)[C@H]2OC(=O)NCCc2ccc(OC)c(OC)c2)c1,/,/,/,.,/,/,/,/
CC(=O)N1CCN(c2ccc(Oc3ccc([N+](=O)[O-])c(C(F)(F)F)c3)cc2)CC1,?,.,8.2µM,/,.,.,.,8.2µM
Cc1ccc(N(CC(=O)Nc2cc(C)cc(C)c2)S(=O)(=O)c2c(C)noc2C)cc1,?,.,7.3µM,/,.,.,.,12µM
NC(N)=NCCC[C@H](NC(=O)CNC(=O)c1ccccc1)C(=O)Nc1cc(C(F)(F)F)ccc1Cl,.,/,.,/,/,/,/,/
Cc1ccc(C(=O)N2CCN(c3ncnc4c(C)csc34)CC2)cc1,.,.,?,.,.,/,/,/
CN(c1ccc(C(=O)N2CCN(Cc3ccc4c(c3)OCO4)CC2)cc1)S(=O)(=O)c1ccccc1,.,.,6.51µM,.,.,.,.,9.2µM
O=C(Nc1ccc(F)cc1)c1cc(S(=O)(=O)N2CCCCC2)ccc1F,.,.,.,/,.,/,/,/
CNC(=S)Nc1cccc([N+](=O)[O-])c1,.,.,.,.,.,/,/,/
O=C(c1cccc(Cl)c1)N1CCN(c2ccccn2)CC1,.,.,.,.,.,/,/,/
SMILES,A549 tox-1,PINK1 modulator,Nrf2 block,Epigenetic derep,Nrf2 ARE act,FLuc enzyme inh,A549 tox-2,ARE-Fluc inh
CCCc1ccc(-c2ccc(/C=C/C(=O)O)cc2)nc1,.,.,0.037µM,.,.,0.27µM,.,0.058µM
Cn1c(-c2ccc(S(=O)(=O)N3CCCC3)cc2)csc1=Nc1ccc(Cl)c(Cl)c1,.,.,3.3µM,.,.,?,.,6.5µM
CC(=O)c1ccc(F)c(-c2cc(C)cc3c2OC(CNC(=O)C[C@@H]2C[C@@H](C)NC(=S)N2)C3)c1 (some centres not stated),/,.,/,/,/,/,/,/
O=C(CSc1c2c(nc3ccc(Cl)cc13)CCCC2)N1CCN(c2ccc(Cl)cc2)CC1,?,.,2.91µM,.,.,.,?,20.6µM
Cc1ccc(Nc2nc(-c3ccc(S(=O)(=O)N4CCCC4)cc3)cs2)cc1C,?,.,/,.,.,/,/,/
COc1ccc(Cl)cc1C(=O)NCC(c1ccc(N(C)C)cc1)N1CCCC1 (configuration not stated),.,.,/,.,.,/,/,/
CCCCCCCCCCCCCCCC[n+]1ccc(/C=C/c2c[nH]c3ccccc23)cc1,/,/,/,/,/,?,?,7.3µM
C[C@@H]1C[C@H]2[C@@H]3CCC4=CC(=O)C=C[C@]4(C)[C@@]3(F)[C@@H](O)C[C@]2(C)[C@H]1C(=O)CO,.,.,0.0184µM,.,.,.,.,0.0146µM
CCC(C)(C)NC(=O)c1cc(S(=O)(=O)N2CCc3ccccc32)cn1C,.,.,?,/,.,/,/,/
CC1CCCN(S(=O)(=O)c2ccc(C(=O)Nc3nnc(C4CC4)o3)cc2)C1 (configuration not stated),?,.,5.8µM,/,.,.,?,9.2µM
COc1ccc(N(C(=O)COc2c(C)cccc2C)S(=O)(=O)c2ccc(Cl)cc2)cc1,.,.,.,.,.,/,/,/
Cc1cc(C)c(C(N)=O)c(SCC(=O)c2cc(C)n(-c3cc(C)on3)c2C)n1,.,.,2.3µM,/,.,.,.,?
CCOc1ccc(S(=O)(=O)NCc2ccncc2)cc1NC(=O)c1ccccc1F,.,.,2.59µM,/,.,.,.,?
COc1ccc(-c2cn3nc(N4CCCC(C(=O)Nc5ccc(C)c(C)c5)C4)sc3n2)cc1 (configuration not stated),.,.,.,.,.,/,/,/
O=S(=O)(c1ccc2c(c1)OCCO2)N1CCC(c2nc3ccc(Cl)cc3[nH]2)CC1,?,.,4.6µM,.,.,.,.,10µM
CC1(C)O[C@@H]2C[C@H]3[C@@H]4CCC5=CC(=O)CC[C@]5(C)[C@@]4(F)[C@@H](O)C[C@]3(C)[C@]2(C(=O)CCl)O1,.,.,0.0116µM,/,.,.,.,0.0082µM
O=C(NC1CCCC1)c1cc(COc2ccc3ncccc3c2)on1,.,.,6.51µM,.,.,.,.,3.66µM
Cc1cc(Oc2ccc(Cl)cc2Cl)nc(C#N)n1,/,.,/,/,/,/,/,/
COc1cccc(CNC(=O)CCCn2ccc3cc(S(=O)(=O)N4CCCC4)ccc32)c1,.,.,.,/,.,/,/,/
O=C(Nc1nnc(N2CCCCCC2)s1)Nc1ccccc1C(F)(F)F,.,.,.,.,.,/,/,/
Cc1cc2cc(CN(Cc3ccco3)S(=O)(=O)c3c(C)ccc4nsnc34)c(=O)[nH]c2cc1C,.,.,2.31µM,.,.,?,.,3.26µM

# Assay outcomes as filed in PubChem BioAssay.
